# Source: publication PMC3218832
# Columns and labels:
# Assay in all cases: protein binding microarray; high values mean tight binding
# Settings in all cases: dsDNA, one strand shown
# [1] = target: RELARELA (p65 homodimer) (Homo sapiens, UniProt Q04206 1-307)
# [2] = target: p50p50 homodimer (Homo sapiens, UniProt P19838 7-356)
# [3] = target: T1, p52p52 homodimer (Homo sapiens, UniProt Q00653 4-332)
# T1 sequence: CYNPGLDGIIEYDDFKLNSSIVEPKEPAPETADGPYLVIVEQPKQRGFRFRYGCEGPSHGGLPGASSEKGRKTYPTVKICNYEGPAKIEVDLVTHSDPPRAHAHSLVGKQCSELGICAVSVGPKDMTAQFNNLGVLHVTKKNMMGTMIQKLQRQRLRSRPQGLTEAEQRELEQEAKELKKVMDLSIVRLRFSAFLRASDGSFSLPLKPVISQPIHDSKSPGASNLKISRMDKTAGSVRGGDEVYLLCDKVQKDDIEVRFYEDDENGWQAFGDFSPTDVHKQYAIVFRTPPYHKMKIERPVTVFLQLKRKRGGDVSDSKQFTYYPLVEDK
# [4] = target: RELA (p65) subunit of heterodimer;p50 subunit (Homo sapiens;Homo sapiens, UniProt Q04206;P19838 1-307;7-356)
# [5] = target: RELA (p65) subunit of heterodimer;p52 subunit (Homo sapiens;Homo sapiens, UniProt Q04206;Q00653 1-307;4-332)
# [6] = target: RELB subunit;p50 subunit (Homo sapiens;Homo sapiens, UniProt Q01201;P19838 120-401;7-356)
# [7] = target: T2, RELB subunit;p52 subunit (Homo sapiens;Homo sapiens, UniProt Q01201;Q00653 120-401;4-332)
# T2 sequence 1: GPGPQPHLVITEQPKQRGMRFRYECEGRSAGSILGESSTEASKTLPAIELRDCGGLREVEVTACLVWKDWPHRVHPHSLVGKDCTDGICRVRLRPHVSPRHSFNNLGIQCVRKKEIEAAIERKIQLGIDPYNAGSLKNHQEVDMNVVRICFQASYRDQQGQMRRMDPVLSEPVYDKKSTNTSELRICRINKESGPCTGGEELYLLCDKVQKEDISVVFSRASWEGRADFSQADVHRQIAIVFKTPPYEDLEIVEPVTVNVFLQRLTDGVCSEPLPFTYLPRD
# T2 sequence 2: T1 sequence
# [8] = target: C-Rel subunit;p50 subunit (Homo sapiens;Homo sapiens, UniProt Q04864;P19838 1-285;7-356)
# [9] = target: T3, C-Rel subunit;p52 subunit (Homo sapiens;Homo sapiens, UniProt Q04864;Q00653 1-285;4-332)
# T3 sequence 1: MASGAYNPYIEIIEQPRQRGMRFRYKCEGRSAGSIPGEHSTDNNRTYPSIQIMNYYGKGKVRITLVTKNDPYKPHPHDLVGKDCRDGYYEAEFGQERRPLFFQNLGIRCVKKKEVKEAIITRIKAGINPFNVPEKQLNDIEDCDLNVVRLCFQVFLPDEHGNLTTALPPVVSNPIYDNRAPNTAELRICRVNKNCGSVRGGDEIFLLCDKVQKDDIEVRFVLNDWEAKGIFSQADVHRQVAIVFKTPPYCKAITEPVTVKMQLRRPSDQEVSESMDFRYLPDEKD
# T3 sequence 2: T1 sequence
# Chain of RELARELA (p65 homodimer) (Q04206 1-307): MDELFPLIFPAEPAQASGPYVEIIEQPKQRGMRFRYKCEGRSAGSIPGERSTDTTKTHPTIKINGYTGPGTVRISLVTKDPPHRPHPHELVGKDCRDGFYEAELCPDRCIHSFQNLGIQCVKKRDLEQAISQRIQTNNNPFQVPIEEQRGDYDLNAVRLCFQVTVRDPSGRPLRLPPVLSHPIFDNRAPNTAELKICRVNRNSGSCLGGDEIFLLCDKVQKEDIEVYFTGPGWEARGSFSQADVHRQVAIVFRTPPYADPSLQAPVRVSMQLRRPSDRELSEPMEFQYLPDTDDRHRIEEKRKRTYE
# Chain of RELA (p65) subunit of heterodimer;p50 subunit (Q04206 1-307, chain 1 of 2): as the sequence (Q04206 1-307) above
# Chain of RELA (p65) subunit of heterodimer;p50 subunit (P19838 7-356, chain 2 of 2): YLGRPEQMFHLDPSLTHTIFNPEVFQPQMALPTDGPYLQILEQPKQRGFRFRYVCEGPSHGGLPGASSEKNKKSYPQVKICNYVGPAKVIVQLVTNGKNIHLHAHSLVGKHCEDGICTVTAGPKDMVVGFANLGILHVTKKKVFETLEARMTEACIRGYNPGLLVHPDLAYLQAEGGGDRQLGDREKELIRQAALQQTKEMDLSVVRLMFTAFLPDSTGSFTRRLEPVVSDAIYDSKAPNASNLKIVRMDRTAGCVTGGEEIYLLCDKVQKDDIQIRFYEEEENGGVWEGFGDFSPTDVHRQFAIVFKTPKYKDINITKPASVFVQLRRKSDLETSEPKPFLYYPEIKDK
# Chain of p50p50 homodimer (P19838 7-356): as the sequence (P19838 7-356, chain 2 of 2) above
Sequence,binding signal [1] [z-score],binding signal [2] [z-score],binding signal [3] [z-score],binding signal [4] [z-score],binding signal [5] [z-score],binding signal [6] [z-score],binding signal [7] [z-score],binding signal [8] [z-score],binding signal [9] [z-score]
GGATTAGCCCC,0.514,0.405,0.296,0.431,0.293,0.211,0.414,0.535,0.373
CGGATGGTCCC,0.128,-0.139,-0.00887,0.132,0.027,-0.0363,-0.117,0.0204,0.154
CGAGGAATCCT,-0.235,-1.18,-0.504,-0.879,-0.8,-1.08,-0.975,-0.824,-0.613
AGGATTGTCCT,0.256,-1.5,-0.541,-0.736,-0.766,-0.86,-0.821,-1.01,-0.483
GGGGGAACCCC,2.66,1.15,3.25,2.25,3.23,2.62,2.86,2.58,3.54
CGAAACCCCCT,0.503,1.69,2,2.24,2.14,2.22,2.21,1.52,2.21
GGGAGTGTCCT,0.931,-0.152,0.385,0.0362,0.309,-0.212,0.00999,-0.0276,0.382
GGGATCGTCCT,0.173,-0.724,0.0256,-0.544,-0.296,-0.598,-0.614,-0.493,-0.166
CAAGGTACCCT,-0.567,-0.267,-0.0886,-0.499,-0.317,-0.0446,-0.391,-0.833,-0.57
GAAAACCCCCT,1.83,1.6,2.75,2.46,2.59,3.02,2.62,1.99,2.86
GAAGATGCCCC,0.0529,0.407,0.0127,0.599,0.186,0.421,0.376,0.679,0.228
AAGTTGTTCCT,-0.106,-1.19,-0.438,-0.58,-0.753,-0.971,-0.787,-0.889,-0.685
GAATTATTCCC,1.89,0.532,0.423,0.97,0.744,0.44,0.413,1.16,0.686
AAGTGGGTCCC,-0.651,-0.324,-0.0356,-0.468,-0.433,-0.00499,-0.124,-0.493,-0.609
AGATTACCCCC,0.372,1.19,0.936,1.24,1.2,1.18,1.63,1.21,1.12
GAGGAGGCCCT,-1.17,-1.07,-0.602,-1.02,-0.973,-0.68,-0.644,-1.36,-0.766
GGATGGCTCCT,-0.414,-1.51,-0.721,-1.07,-1.08,-1.19,-1.05,-1.64,-0.938
AGATTATCCCT,0.0615,0.543,0.486,0.262,0.522,0.325,0.392,0.0293,0.0511
AGGATAATCCC,1.11,-0.039,0.47,0.562,0.416,-0.113,0.0769,0.307,0.396
GAGAAACCCCC,1.35,1.41,2.15,2.14,2,1.98,2.04,1.45,2.14
GGGATTCTCCC,2.28,0.737,2.84,1.59,2.15,2.01,1.67,1.41,2
AAATAAACCCT,-0.478,0.0209,0.172,-0.112,0.045,-0.326,-0.0813,-0.324,-0.00628
AGGAGGTCCCC,0.488,0.454,0.466,0.767,0.75,0.631,0.644,0.617,0.715
CGAGAAATCCC,1.4,0.819,0.839,0.872,0.718,0.773,0.543,0.883,0.451
CGAAAAATCCT,0.627,-0.702,-0.361,-0.584,-0.435,-0.775,-0.584,-0.32,-0.29
GGAAGCTTCCT,0.818,-1.04,-0.619,-0.33,-0.759,-1.01,-0.836,-0.977,-0.614
AAAGAAGTCCT,-0.118,-0.972,-0.456,-0.815,-0.873,-0.926,-0.875,-0.558,-0.645
CAGTTTATCCC,0.419,-0.117,0.0692,-0.133,-0.195,-0.213,-0.287,0.0891,-0.0511
AGGAGTGTCCC,1.3,0.0859,0.362,0.736,0.372,0.333,0.321,0.586,0.486
CGAGTTATCCT,-0.476,-1.24,-0.637,-1.02,-0.873,-1.13,-0.889,-1.27,-0.871
